Data: PubChem BioAssay AID588773 (The Scripps Research Institute Molecular Screening Center, 2011)
Calls of active or inactive are those of the source.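 The calls were made as follows: active = inhibition of plasma PAF acetylhydrolase at a set limit or more at 0.1 µM, with tenfold selectivity over all off-targets; inactive = inhibition below the limit or weaker selectivity.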

Experiment: pPAFAH inhibition and serine hydrolase selectivity, late-stage follow-up, selectivity assay for pPAFAH inhibitor project, biochemical, gel-based, FP-Rh fluorescence, mouse, HTS hit compounds (AID 588773)
Conditions: gel-based competitive ABPP, proteome, MW 30 kDa protein, at 10 µM, active compounds read high

| SMILES | inhibition |
| --- | --- |
| O=C(CCCSc1ccc(Cl)cc1)Nc1cc(S(=O)(=O)N2CCOCC2)ccc1O | 19% (inactive) |
| O=C(Oc1ccc(-c2ccccc2)cc1)N1CCOCC1 | 44% (inactive) |
| O=C(Oc1ccc(-c2ccccc2)cc1)N1CCCCC1 | 69% (inactive) |
| O=C(/C=C/c1cccs1)c1cc(Br)ccc1OC(=O)N1CCOCC1 | 19% (inactive) |
| O=C(Oc1nsnc1N1CCOCC1)N1CCOCC1 | 35% (inactive) |
| O=C(Oc1ccc(Oc2ccccc2)cc1)N1CCC(O)CC1 | 5% (inactive) |
| CCCCOC(=O)c1ccc(OC(=O)N2CCOCC2)cc1 | 14% (inactive) |
